This is an account of results in PubChem BioAssay (NCI).

Compounds without any hit were thinned out: in the full panel of roughly 83,000, 20% have a hit.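 48-hour exposure, single concentration, 96-well plates; percent growth endpoint where 0 means no net growth. Active: below 10.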 Unmarked numbers belong to inactive results. Active and inactive are the calls of the source.

The assay concerns HL-60(TB) leukemia. The experiment in a line: NCI-60 one-dose screen, 48 h (100 = growth as untreated, 0 = no growth, -100 = all killed). Conditions: 10 µM unless noted.
With `O=C(NC(=S)Nc1ccc(-c2nc3ccccc3[nH]2)cc1)c1ccc2ccccc2c1`, the growth was 40.7%.
`COc1ccc(-c2nc(N)ncc2Oc2ccccc2OC)c(O)c1`: the growth was -21.8% (active).
With `C=C1C(=O)O[C@H]2[C@H]1CC/C(Cn1cc(CNC(=O)c3cc4ccccc4[nH]3)nn1)=C\CC[C@@]1(C)O[C@@H]21` the figure was -20.8% (active).
